From PubChem
Shown are actives, neighbours in structure and some others; about 12% of the full set was active somewhere.
G9a inh: blocks human histone lysine methyltransferase G9a. Q96KQ7. G9a H3K9 monomethylation, AlphaScreen, 2 h. Potency, µM (doses to about 102 µM), inactives show at the top dose activity, negative = inhibition, usual class: inhibitors. hit rate 8.8% among 350,000. AID 504332; further: on the % scale 0 is the no-effect control and ±100 the full control effect; nearly all actives have a fitted effect of over 75% in size
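AlphaScreen detection with an anti-monomethyl H3K9 antibody quantified product after a 2 h room-temperature reaction containing 500 nM biotinylated H3K9 peptide, 20 µM SAM and 20 nM enzyme, which had been preincubated 15 min with compound.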
L3MBTL1 inh: blocks human L3MBTL1; Q9Y468; AlphaScreen L3MBTL1–H3K9me1 peptide binding; Potency, µM (titrated, usually from 57.1 µM), inactives show top-dose activity, negative = inhibition, hits mostly inhibitors; hit rate 0.66% among 230,000; AID 485360; further: on the % scale 0 is the no-effect control and ±100 the full control effect; nearly all actives have a fitted effect of over 60% in size
Target sequence (Q9Y468 whole entry, looked up): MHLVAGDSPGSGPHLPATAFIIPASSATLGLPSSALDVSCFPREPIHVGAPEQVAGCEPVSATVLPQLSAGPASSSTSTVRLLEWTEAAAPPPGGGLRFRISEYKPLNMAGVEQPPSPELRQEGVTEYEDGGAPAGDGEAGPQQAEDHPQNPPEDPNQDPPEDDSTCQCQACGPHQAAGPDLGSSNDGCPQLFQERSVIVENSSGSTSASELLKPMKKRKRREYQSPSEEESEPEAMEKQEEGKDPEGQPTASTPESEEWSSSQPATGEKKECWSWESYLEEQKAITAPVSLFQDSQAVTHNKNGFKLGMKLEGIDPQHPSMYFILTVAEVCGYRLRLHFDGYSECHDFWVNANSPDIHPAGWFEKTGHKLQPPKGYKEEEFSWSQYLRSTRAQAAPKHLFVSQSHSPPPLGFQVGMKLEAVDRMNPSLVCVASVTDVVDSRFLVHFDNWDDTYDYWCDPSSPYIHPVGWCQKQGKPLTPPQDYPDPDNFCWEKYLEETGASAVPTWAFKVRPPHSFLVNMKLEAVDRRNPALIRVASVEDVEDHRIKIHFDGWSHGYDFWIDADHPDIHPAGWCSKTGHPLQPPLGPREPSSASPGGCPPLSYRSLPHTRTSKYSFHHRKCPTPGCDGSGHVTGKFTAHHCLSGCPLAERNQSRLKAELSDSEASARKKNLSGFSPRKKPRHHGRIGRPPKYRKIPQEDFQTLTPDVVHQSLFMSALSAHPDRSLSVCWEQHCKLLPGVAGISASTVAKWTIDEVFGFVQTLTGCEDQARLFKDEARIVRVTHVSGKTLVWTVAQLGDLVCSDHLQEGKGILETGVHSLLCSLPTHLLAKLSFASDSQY
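AlphaScreen assay: L3MBTL1 (50 nM final) was preincubated 30 min at room temperature with biotinylated H3(1-15)K9me1 peptide (75 nM final), then 30 min with library compounds; streptavidin donor and nickel chelate acceptor beads (10 ug/mL final) added, 30 min dark.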
HP1b binding inh: inhibitors of HP1-beta chromodomain binding to methylated histone tails | P83916 | AlphaScreen HP1-beta / biotin-H3K9me3 peptide binding | Potency, µM (titrated, usually from 114 µM), without a hit: top-dose activity change, negative = inhibition, actives largely listed as inhibitors | hit rate 0.56% among 390,000 | AID 540317; further: nearly all actives have a fitted effect of over 70% in size
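AlphaScreen: HP1-beta (50 nM) preformed 30 min with biotin-H3(1-18)K9me3 peptide (50 nM) in PBS pH 7.4, 0.01% Tween-20. Compound added for 30 min at RT, then streptavidin donor/nickel chelate acceptor beads (10 ug/mL) for 30 min.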
JMJD2A Tudor: inhibitors of human JMJD2A Tudor domain | O75164 | AlphaScreen JMJD2A-Tudor / H3K4me3 peptide binding | Potency, µM (top dose mostly 114 µM), inactives show at the highest dose activity change, negative = inhibition, usual class: inhibitors | hit rate 4.4% among 390,000; further: on the % scale 0 is the no-effect control and ±100 the full control effect; nearly all actives have a fitted effect of over 50% in size
BAZ2B inh: inhibitors of human BAZ2B bromodomain. AlphaScreen BAZ2B-H3K14Ac peptide displacement. AID 504333. Potency, µM (highest dose often 114 µM), for the others: top-dose activity change, negative = inhibition, actives largely listed as inhibitors. hit rate 4.4% among 360,000; further: on the % scale 0 is the no-effect control and ±100 the full control effect; nearly all actives have a fitted effect of over 60% in size
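In this displacement format the biotinylated H3(5-23) peptide acetylated at Lys14 serves as ligand at 50 nM, with BAZ2B at 50 nM in PBS pH 7.4 containing 0.01% Tween-20. Donor and acceptor beads are 10 ug/mL final.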
Sfp PPTase inh: inhibitors of Bacillus subtilis Sfp phosphopantetheinyl transferase. Q9F4F7. Biochemical Sfp PPTase activity, qHTS. Potency, µM, inactives show largest response in the series, negative = inhibition, usual class: inhibitors. hit rate 3.5% among 310,000;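 further: the enzyme is Sfp with the accession as filed and its product quenches rhodamine fluorescence; 0% = enzyme reaction without inhibitor and -100% = no enzyme wells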
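Reaction rates are the 30-min fluorescence difference (ex 525, em 598 nm) in wells containing 15 nM Sfp, 5 uM rhodamine-CoA and 12.5 uM BHQ-2-YbbR at pH 7.6 with 10 mM MgCl2.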
* hit, by the source's call; ? = inconclusive; . = no result given; [ ] = another dose, or the depositor's remark. The call rests on the fitted dose curve; in most records, active means well fitted curve in the direction sought with a large enough effect; inconclusive means small, poorly fitted or top-dose-only effect, or another doubt; inactive means no such curve, though single readings can be large; an effect the other way counts as inactive or inconclusive. Potency means the concentration at half of the fitted maximal effect.

SMILES	G9a inh	L3MBTL1 inh	HP1b binding inh	JMJD2A Tudor	BAZ2B inh	Sfp PPTase inh
O=c1[nH]c2cc3c(cc2cc1CN(Cc1cccnc1)Cc1nnnn1Cc1ccco1)OCCO3	?	.	6.1%	?	?	15.8µM*
COc1ccc(C2CC(c3cccs3)=NN2C(=O)c2ccco2)cc1OC (stereo unspecified)	-3.4%[59 µM]	-14.8%	-8.6%	-27.0%	?	-9.3%
NC(=O)Cn1cc(/C=N\NS(=O)(=O)c2ccc(Cl)cc2)c2ccccc21	32.3%	.	38.8%	-17.8%	-13.1%	4.5%
Cc1ccc(-c2onc(C)c2C)cc1S(=O)(=O)N1CCc2ccccc21	19.3%[59 µM]	.	97.6%	3.6%	7.4%	.
Cc1ccccc1OCC(=O)Nc1nnc(-c2ccncc2)s1	?	-9.8%	32.3%	-12.0%	-20.7%	-8.3%
Cc1ccc(C(C)C)c(OCC(=O)Nc2ccccc2N2CCN(C)CC2)c1	-3.6%[12.7 µM]	-24.7%	-19.1%	?	?	?
COc1cc(C(=O)NNC(=O)c2cc(C)[nH]n2)cc(OC)c1OC	12.6µM*	10.4%	-25.5%	?	-35.7%	-13.8%
O=C(Nc1cccc2cccnc12)c1cccc2ccccc12	8.3%[59 µM]	.	45.2%	-3.4%	-2.6%	-6.9%
Cc1cc(C)cc(-n2ccnc2SCC(=O)c2c(N)n(C3CC3)c(=O)[nH]c2=O)c1	2.51µM*	0.0%	23.2%	-13.5%	5.1%	.
Cc1ccc(N(CC(=O)N/N=C/c2ccco2)S(=O)(=O)c2ccccc2)cc1	?	-44.2%	-14.6%	?	?	31.6µM*
COC(=O)CNC(=O)C(=O)OC	29.7%[59 µM]	.	.	.	.	-2.9%
O=C(NCCCCN1CCOCC1)c1cc2ccccc2o1	.	.	.	.	.	4.3%
COC(=O)C1=NOC2(C=C(Br)C(OC)=C(Br)C2=O)C1 (stereo unspecified)	.	.	.	.	.	0.794µM*
N#CC1=C(S)N(c2ccccc2)C(c2ccc(-c3cccc(Cl)c3)o2)NC1=O (stereo unspecified)	?	-2.0%	-15.5%	?	?	28.2µM*
CCC(=O)N1CCc2cc(S(=O)(=O)CCC(=O)Nc3ccc(Cl)c(C(F)(F)F)c3)ccc21	?	.	43.8%	1.3%	.	.
O=C(c1cc2ccccc2c(=O)o1)N1CCCCCC1	-3.6%[59 µM]	-11.4%	5.7%	-8.4%	2.7%	-9.4%
Cc1cccc(C)c1NC(=O)COC(=O)CCc1c[nH]c2ccccc12	-3.1%[59 µM]	0.8%	0.3%	-31.4%	-22.2%	.
Cc1ccc(S(=O)(=O)c2nc(-c3ccccc3)oc2SCC(=O)NCC2CCCO2)cc1 (stereo unspecified)	44.7µM*	.	-2.0%	-30.7%	-3.4%	-3.8%
Cc1ccc(N2C(=O)N(CC(=O)N3CCOCC3)C(=O)C2C)cc1 (stereo unspecified)	-7.1%[59 µM]	.	18.4%	-2.5%	-16.2%	22.7%
O=C(Oc1ccccc1C(=S)N1CCOCC1)c1ccc([N+](=O)[O-])cc1[N+](=O)[O-]	50.1µM*	.	?	?	?	-20.0%
COc1ccc(CNC(=O)CCNC(=O)N2CCn3c2nc2ccccc23)cc1	44.7µM*	.	34.2%	39.8µM*	-17.4%[57.1 µM]	-0.3%
COc1ccc(NC(=O)CSc2ccc3c4c(cccc24)C(=O)c2ccccc2-3)cc1	-6.0%	7.9%	11.8%	-11.2%	2.4%	39.8µM*
COc1ccccc1NC(=O)c1oc2ccccc2c1NC(=O)c1ccc(S(=O)(=O)N(C)C)cc1	-26.5%[59 µM]	.	44.6%	-7.0%	-0.9%	.
N/C(Cc1ccc([N+](=O)[O-])cc1)=N\OC(=O)c1cccc(Br)c1	-1.9%[59 µM]	-6.0%	14.8%	-11.4%	-10.3%	-23.6%
COc1ccccc1CN(Cc1cc2cc3c(cc2[nH]c1=O)OCCO3)Cc1nnnn1Cc1ccco1	?	-6.8%	-25.2%	35.5µM*	?	12.6µM*
SMILES	G9a inh	L3MBTL1 inh	HP1b binding inh	JMJD2A Tudor	BAZ2B inh	Sfp PPTase inh
COc1cc2c(-c3cccc(Cl)c3)nc3c(c(C)nn3-c3ccccc3)c2cc1OC	37.4%[59 µM]	.	57.4%	8.2%	13.9%	.
Cc1cc(C)c(C#N)c(=N)o1	1.78µM*	-6.3%	-57.7%	79.4µM*	.	14.1µM*
CCN(CC(=O)Nc1ccc(C(=O)Nc2ccc(OC)cc2)cc1)Cc1nc2ccccc2c(=O)[nH]1	35.5µM*	-7.8%	32.8%	0.3%	-12.8%	-28.1%
C[Si](C)(C)O[Si](C)(C)C	24.1%[59 µM]	.	.	.	.	14.6%
Cc1nnc(NC(=O)CN2C(=O)c3ccccc3S2(=O)=O)s1	50.1µM*	.	22.4%	-28.3%	-2.1%	-28.4%
COc1ccc(-c2cc(C(=O)OCc3ccccn3)c3ccccc3n2)cc1	?	.	204.6%	20µM*	?	-45.0%
COCCNC(=S)N1CCC(c2nc(-c3ccc(N(C)C)cc3)no2)CC1	?	?	-33.0%	?	56.2µM*	5.6%
Cc1nn(-c2ccccc2)c(C)c1/C=N\NS(=O)(=O)c1ccc(Cl)cc1	3.16µM*	.	25.8%	-31.3%	-6.2%	7.9%
Cc1[nH]n(C(N)=S)c(=O)c1N=Nc1ccc2ccccc2c1	31.6µM*	-20.3%	?	44.7µM*	25.1µM*	11.1%
O=C1N=C(N2CCOCC2)S/C1=C/c1cccs1	4.7%[12.7 µM]	-2.3%	-5.2%	-6.6%	2.1%[57.1 µM]	15.3%
N#Cc1c(-c2ccccc2)cc(-c2ccc3c(c2)OCO3)[nH]c1=O	11.4%[59 µM]	2.3%	27.4%	-3.0%	-1.0%	.
COc1ccc(C2=NN(C(=O)COc3ncnc4ccccc34)C(c3ccco3)C2)cc1 (stereo unspecified)	?	6.2%	17.7%	-21.0%	-26.2%	-17.3%
O=C(COc1ccc(Cl)cc1)Nc1nc(-c2ccncc2)cs1	7.94µM*	.	?	-31.5%	-17.4%	22.4µM*
CCOc1ccc(C2C(C#N)=C(N)SC(N)=C2C#N)c(OCC)c1	14.1µM*	-8.3%	-21.0%	?	-37.8%	15.8µM*
FC(F)(F)c1cccc(Cn2c3[n+](c4ccc(C(F)(F)F)cc42)CCCCC3)c1	22.4µM*	.	18.5%	-16.3%	-22.3%	2.0%
N#Cc1c(SCC(=O)Nc2nccs2)nc2c(c1-c1ccco1)CCCC2	?	.	22.6%	-10.7%	-34.9%	20µM*
COc1ccc(CN(Cc2ccccc2)C(C)=O)cc1COc1ccc(NC(C)=O)cc1	.	.	35.7%	-17.7%	.	.
CCCCOc1cccc(C(=O)NC(=S)Nc2ccc(Cl)c(C(=O)O)c2)c1	11.2µM*	-3.7%	-7.6%	-12.3%	?	6.9%
CNC(=O)COC(=O)/C=C/c1cn(-c2ccccc2)nc1-c1ccc(C)o1	.	3.0%	19.1%	-2.1%	-4.0%	50.1µM*
CCN(CC)S(=O)(=O)c1cccc(C(=O)NCCc2ccccc2)c1	.	.	29.0%	-7.1%	.	.
CCc1nnc(NC(=O)CSc2ccc(-c3ccc(-n4cccn4)cc3)nn2)s1	10µM*	0.1%	31.2%	-4.1%	11.5%	.
O=C(/C=C/c1ccc(-c2ccccc2)o1)c1ccccc1	?	-21.3%	?	-4.2%	35.5µM*	15.8µM*
